The source of these data is PubChem BioAssay (NCATS).

Unmarked numbers belong to inactive results. Inconclusive results are not listed. Active and inactive are the calls of the source. Unless noted, the call rests on the fitted dose curve; in most records, active means well fitted curve in the direction sought with a large enough effect; inconclusive means small, poorly fitted or top-dose-only effect, or another doubt; inactive means no such curve, though single readings can be large; an effect the other way counts as inactive or inconclusive.

For assay [1], the target named is Glucocorticoid receptor (Homo sapiens) (UniProt P04150). As to the kind of experiment: GR-GFP Redistribution (AID 450;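 active means compounds whose dose series gives a full or clear partial fitted curve of increased nuclear translocation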; further: potency means the concentration at half of the fitted maximal effect).
Glucocorticoid receptor (Homo sapiens), sequence (P04150 whole entry, looked up, the tested form may be a part): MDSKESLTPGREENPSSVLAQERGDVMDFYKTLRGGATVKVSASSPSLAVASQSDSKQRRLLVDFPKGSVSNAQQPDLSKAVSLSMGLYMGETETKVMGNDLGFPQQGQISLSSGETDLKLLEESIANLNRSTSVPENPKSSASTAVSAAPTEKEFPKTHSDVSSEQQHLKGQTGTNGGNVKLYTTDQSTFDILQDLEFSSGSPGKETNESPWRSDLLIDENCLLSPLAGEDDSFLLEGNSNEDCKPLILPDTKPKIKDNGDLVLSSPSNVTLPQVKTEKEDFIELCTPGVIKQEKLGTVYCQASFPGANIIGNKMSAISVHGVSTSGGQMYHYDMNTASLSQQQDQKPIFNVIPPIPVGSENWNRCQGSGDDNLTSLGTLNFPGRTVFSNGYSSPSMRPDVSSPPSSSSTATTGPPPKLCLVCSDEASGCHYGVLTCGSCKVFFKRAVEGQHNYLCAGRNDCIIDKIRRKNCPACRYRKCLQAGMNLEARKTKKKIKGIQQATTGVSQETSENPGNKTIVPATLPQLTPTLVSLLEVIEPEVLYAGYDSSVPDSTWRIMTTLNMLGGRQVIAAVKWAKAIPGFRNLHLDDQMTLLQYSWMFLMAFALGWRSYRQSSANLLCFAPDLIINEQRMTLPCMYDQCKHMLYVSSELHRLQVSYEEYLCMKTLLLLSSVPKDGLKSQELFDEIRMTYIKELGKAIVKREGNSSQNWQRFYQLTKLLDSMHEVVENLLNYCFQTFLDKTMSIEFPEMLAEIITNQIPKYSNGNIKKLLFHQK
Assay [2] has the same target. As to the kind of experiment: GR-EFC Redistribution (AID 451; calls by dose curve; further: potency means the concentration at half of the fitted maximal effect). The conditions noted are these: CHO-K1 GR-EFC translocation, beta-gal luminescence, 2 h. The procedure, abridged: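 CHO-K1 cells stably expressing nuclear-localized β-gal enzyme acceptor and GR fused C-terminally to the enzyme donor fragment; ligand-driven nuclear translocation restores β-gal by complementation. Compounds titrated up to 46 uM final, 2 h at 37 °C; luminescence read.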

The target of assay [3] is Mitogen-activated protein kinase 10 (Mus musculus) (UniProt Q61831). As to the kind of experiment: JNK3 AlphaScreen Assay (AID 530; active means well fitted curve in either direction with a large enough effect, not every such curve was filed as active;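 further: kinase came from lysate of stimulated human HepG2 cells; signal reports phosphorylation of biotinylated GST-cJun 1-79 at Ser73 with 10 µM ATP; on the % scale 0 is the no-effect control and ±100 the full control effect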). The procedure, abridged:
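Phosphorylation of biotinylated GST-cJun(1-79) at Ser73 is measured by AlphaScreen proximity luminescence. Enzyme is JNK3 in HepG2 lysates activated with interleukin-1beta and tumor necrosis factor alpha; ATP is 10 uM final.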

In assay [4] the target is ATP-dependent 6-phosphofructokinase (Trypanosoma brucei brucei) (UniProt O15648). As to the kind of experiment: qHTS Assay to Find Inhibitors of T. brucei phosphofructokinase: hit validation (AID 492961).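 Further: luminescence reports ADP formed as PFK phosphorylates fructose-6-phosphate with ATP; on the % scale 0 is the no-effect control and ±100 the full control effect.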 The procedure, abridged: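 Reaction: 0.1 M triethanolamine pH 8.0, 5 mM MgCl2, F6P 0.5 mM, ATP 0.1 mM, PFK 1.25 nM, 45 min RT. Read-out: ADP-Glo luminescence. Analysis: concentration-response fits, classed by r2 and efficacy.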
ATP-dependent 6-phosphofructokinase (Trypanosoma brucei brucei), sequence (O15648 whole entry, looked up): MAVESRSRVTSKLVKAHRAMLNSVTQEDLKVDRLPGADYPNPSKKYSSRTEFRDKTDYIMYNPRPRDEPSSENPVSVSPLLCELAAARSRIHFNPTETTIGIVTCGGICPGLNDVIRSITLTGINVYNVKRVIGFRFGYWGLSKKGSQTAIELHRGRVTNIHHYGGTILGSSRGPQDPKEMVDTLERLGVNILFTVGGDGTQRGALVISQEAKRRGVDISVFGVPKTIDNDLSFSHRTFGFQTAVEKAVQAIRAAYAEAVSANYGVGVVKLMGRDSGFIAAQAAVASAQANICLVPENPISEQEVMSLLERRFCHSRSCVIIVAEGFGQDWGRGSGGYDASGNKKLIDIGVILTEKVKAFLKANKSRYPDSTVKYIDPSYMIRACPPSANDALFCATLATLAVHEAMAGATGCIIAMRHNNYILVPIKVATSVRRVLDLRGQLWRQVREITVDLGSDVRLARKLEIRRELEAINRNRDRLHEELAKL

For assay [5], the target named is DNA dC->dU-editing enzyme APOBEC-3G (Homo sapiens) (UniProt Q9HC16). As to the kind of experiment: qHTS for inhibitors of Vif-A3G interactions: Validation (AID 588379). Further: 0% is about no effect. The procedure, abridged:
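Yellow fluorescence (Ex 488, Em 500-530) of Vif-coexpressing HeLa A3G-eYFP cells, scanned by Acumen cytometer, reports blocked A3G degradation. Cells plated at 700/well overnight at 37 deg C before compound addition, then a further overnight compound incubation at 37 deg C.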
(qHTS replaces the single test concentration by a dilution series.)

Assay [6] has as its target Luciferin 4-monooxygenase (Photinus pyralis) (UniProt P08659). As to the kind of experiment: Biochemical firefly luciferase enzyme assay for NPC (AID 624030).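 Further: purified P. pyralis luciferase at 10 nM with luciferin and ATP substrate; 0% = DMSO and -100% = full luciferase inhibition by PTC124 control; nearly all actives have a fitted effect of over 70% in size.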 The essentials:
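Counter-screen for direct inhibition of the luciferase enzyme by approved-drug library compounds, run at 10 nM enzyme in 50 mM Tris acetate (final). Luminescence was read within 5 min of enzyme-buffer addition and normalized to PTC124 versus DMSO (0%).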

Assay [7] can be described thus: S16 Schwann cell viability assay (CellTiter-Glo assay) (AID 624031).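 Further: cellular ATP luminescence as a viability measure; plate controls were DMSO-treated cells for no effect and cell-free wells for full effect; nearly all actives have a fitted effect of over 70% in size.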 The essentials:
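This viability control uses native rat S16 Schwann cells grown in DMEM plus 10% FBS. After a 24 h compound treatment at 37 °C, CellTiter-Glo luminescence reports ATP content, scaled against DMSO-treated and cell-free wells.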

Assay [8] can be described thus: S16 Schwann cell PMP22 intronic element firefly luciferase assay (AID 624032).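 Further: plate controls were DMSO for no effect and PTC124 positive control mean for full effect; nearly all actives have a fitted effect of over 30% in size.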 The procedure, abridged: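 Rat S16 Schwann cells stably carrying a PMP22 intronic element-driven Fluc reporter were seeded overnight, then exposed to compounds for 24 h at 37 °C. Luminescence was normalized to PTC124 (positive control) and DMSO (0% activity).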
A short description of assay [9]: S16 Schwann cell PMP22 intronic element beta-lactamase assay (AID 624044; calls by dose curve;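 further: 0% = DMSO and -100% = potassium clavulanate positive control; nearly all actives have a fitted effect of over 15% in size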). Conditions: S16 rat Schwann cells, PMP22 element beta-lactamase FRET, 24 h; ratio activity, negative = inhibition: at 38.3 µM (top of the series). The essentials: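 Beta-lactamase reporter under a PMP22 intronic regulatory element in stable S16 rat Schwann cells; 24 h compound exposure. 460 nm blue signal normalized between DMSO (0%) and potassium clavulanate, with 535 nm FRET tracking viability; curves classed by r2 and response.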

A short description of assay [10]: qHTS profiling for inhibitors of Plasmodium falciparum proliferation (AID 504749). Further: nearly all actives have a fitted effect of over 60% in size. Further: potency means the concentration at half of the fitted maximal effect.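 On activity, negative = inhibition: 0% = DMSO vehicle and full inhibition = artemisinin control.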 The conditions noted are these: P. falciparum in erythrocytes, SYBR Green DNA, 72 h, at 28.7 µM (top of the series). The essentials: (§1)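 Quantitative HTS: compounds pinned into medium, infected erythrocytes added (0.3% parasitemia, 2.5% hematocrit), 72 h culture at 37 C under 5% CO2. Saponin/Triton lysis with SYBR Green I, overnight RT, then fluorescence read.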

The next assay relates to 3D7. Described as above. The conditions noted are these: P. falciparum in erythrocytes, SYBR Green DNA, 72 h; series mostly up to 28.7 µM. The procedure, abridged: as §1
The test system of another assay is C2A. The assay is described as above. Conditions: P. falciparum in erythrocytes, SYBR Green DNA, 72 h; series mostly up to 28.7 µM. The procedure, abridged:
as §1

A further assay relates to CP191. The assay is described as above. The conditions noted are these: P. falciparum in erythrocytes, SYBR Green DNA, 72 h; series mostly up to 28.7 µM. The essentials: as §1
For a further assay, the system named is CP192. The assay is described as above. The conditions noted are these: P. falciparum in erythrocytes, SYBR Green DNA, 72 h; series mostly up to 28.7 µM. The essentials: as §1
A further assay has as its system CP217. Described as above. The conditions noted are these: P. falciparum in erythrocytes, SYBR Green DNA, 72 h; series mostly up to 28.7 µM. The essentials:
as §1

The next assay deals with CP237. The assay is described as above. The conditions noted are these: P. falciparum in erythrocytes, SYBR Green DNA, 72 h; series mostly up to 28.7 µM. The essentials: as §1
Another assay deals with CP250. The description is as above. The conditions noted are these: P. falciparum in erythrocytes, SYBR Green DNA, 72 h; series mostly up to 28.7 µM. The procedure, abridged:
as §1

DNA dC->dU-editing enzyme APOBEC-3G (Homo sapiens), sequence (Q9HC16 whole entry, looked up): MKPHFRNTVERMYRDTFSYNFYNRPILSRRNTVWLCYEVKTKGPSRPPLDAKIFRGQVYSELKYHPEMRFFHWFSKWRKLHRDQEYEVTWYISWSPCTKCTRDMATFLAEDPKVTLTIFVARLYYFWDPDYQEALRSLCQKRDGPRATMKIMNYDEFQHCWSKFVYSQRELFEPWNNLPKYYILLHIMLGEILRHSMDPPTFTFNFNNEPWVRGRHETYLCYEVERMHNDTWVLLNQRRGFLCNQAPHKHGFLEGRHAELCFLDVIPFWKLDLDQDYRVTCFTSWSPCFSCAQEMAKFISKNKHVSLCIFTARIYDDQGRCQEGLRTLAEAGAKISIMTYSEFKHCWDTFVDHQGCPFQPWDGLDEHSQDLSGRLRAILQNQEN
Luciferin 4-monooxygenase (Photinus pyralis), sequence (P08659 whole entry, looked up): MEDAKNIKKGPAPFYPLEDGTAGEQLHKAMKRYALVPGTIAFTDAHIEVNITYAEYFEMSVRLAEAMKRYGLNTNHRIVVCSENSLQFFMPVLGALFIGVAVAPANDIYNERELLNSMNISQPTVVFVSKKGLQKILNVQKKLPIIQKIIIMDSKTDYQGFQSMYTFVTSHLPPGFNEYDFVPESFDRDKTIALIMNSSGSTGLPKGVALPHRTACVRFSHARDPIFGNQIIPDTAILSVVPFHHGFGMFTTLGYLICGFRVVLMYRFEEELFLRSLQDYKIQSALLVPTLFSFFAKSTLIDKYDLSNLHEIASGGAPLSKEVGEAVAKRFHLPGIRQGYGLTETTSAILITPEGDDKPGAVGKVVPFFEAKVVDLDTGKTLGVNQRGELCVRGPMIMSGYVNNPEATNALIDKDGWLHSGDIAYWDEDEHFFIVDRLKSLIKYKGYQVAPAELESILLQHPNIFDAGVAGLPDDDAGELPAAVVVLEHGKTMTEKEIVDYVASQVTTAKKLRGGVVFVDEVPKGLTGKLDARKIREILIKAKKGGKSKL

Consider `C[C@@](Cc1ccccc1)(NC(=O)CN)c1ccccc1`, for which the Potency was over 46 µM in assay [1], over 46 µM in assay [2] and 5.62 µM (active) in the assay with CP237. The Potency result in [3], in assay [4], in [6], in assay [7], in assay [8] and in [9] was “inactive” in each case. The Potency entry in the assay on 3D7, in the assay on C2A, with CP191, in the assay with CP192, with CP217 and in the assay on CP250 was “inactive” throughout. For the same molecule, in assay [5], the molecule was called inactive. For the same molecule, the figures for the activity, negative = inhibition in assay [10] (parasite line A) and in assay [10] (parasite line B) were 17.9% and 2.96%, respectively.
